Source: PubChem BioAssay (NMMLSC)
BoNT A protease: BoNT/A light chain protease inhibitors, primary screen, biochemical, flow cytometry, MLPCN library. Botulinum neurotoxin type A light chain protease (Clostridium botulinum A str. ATCC 3502). multiplex microsphere protease substrate cleavage. inhibition, % at 10 µM. 360,000 compounds, 0.17% hits; further: plate controls were buffer without enzyme for full effect and enzyme alone for no effect
Autofluor counter: compound fluorescence in toxin protease inhibitor counterscreen | compound autofluorescence counterscreen, microsphere flow cytometry; stronger effect = higher value | fluorescence intensity (no concentration beside the values) | 360,000 compounds, 3.1% hits; in the data active means fluorescence intensity above about 16000; inconclusive means no clear call, values can overlap the other calls
BoNT-F LC inh: BoNT/F light chain protease inhibitors, primary screen, biochemical, flow cytometry, MLPCN library | AID 588497, 2011 | 360,000 compounds, 0.22% hits | Multiplex microsphere protease cleavage assay | inhibition, % at 10 µM | Botulinum neurotoxin type F light chain protease (Clostridium botulinum); in the data active means inhibition above about 35%, passing the limit was not always enough; inconclusive means no clear call, values can overlap the other calls; further: plate controls were buffer without enzyme for full effect and enzyme alone for no effect
Anthrax LF prot: Bacillus anthracis LF protease inhibitors, primary screen, biochemical, multiplex microsphere, MLPCN library; 360,000 compounds, 0.12% hits; multiplex microsphere protease cleavage assay; AID 588501, 2011; Lethal factor (Bacillus anthracis), P15917; inhibition, % at 10 µM; further: plate controls were buffer without enzyme for full effect and enzyme alone for no effect
Target sequence (P15917 whole entry, looked up): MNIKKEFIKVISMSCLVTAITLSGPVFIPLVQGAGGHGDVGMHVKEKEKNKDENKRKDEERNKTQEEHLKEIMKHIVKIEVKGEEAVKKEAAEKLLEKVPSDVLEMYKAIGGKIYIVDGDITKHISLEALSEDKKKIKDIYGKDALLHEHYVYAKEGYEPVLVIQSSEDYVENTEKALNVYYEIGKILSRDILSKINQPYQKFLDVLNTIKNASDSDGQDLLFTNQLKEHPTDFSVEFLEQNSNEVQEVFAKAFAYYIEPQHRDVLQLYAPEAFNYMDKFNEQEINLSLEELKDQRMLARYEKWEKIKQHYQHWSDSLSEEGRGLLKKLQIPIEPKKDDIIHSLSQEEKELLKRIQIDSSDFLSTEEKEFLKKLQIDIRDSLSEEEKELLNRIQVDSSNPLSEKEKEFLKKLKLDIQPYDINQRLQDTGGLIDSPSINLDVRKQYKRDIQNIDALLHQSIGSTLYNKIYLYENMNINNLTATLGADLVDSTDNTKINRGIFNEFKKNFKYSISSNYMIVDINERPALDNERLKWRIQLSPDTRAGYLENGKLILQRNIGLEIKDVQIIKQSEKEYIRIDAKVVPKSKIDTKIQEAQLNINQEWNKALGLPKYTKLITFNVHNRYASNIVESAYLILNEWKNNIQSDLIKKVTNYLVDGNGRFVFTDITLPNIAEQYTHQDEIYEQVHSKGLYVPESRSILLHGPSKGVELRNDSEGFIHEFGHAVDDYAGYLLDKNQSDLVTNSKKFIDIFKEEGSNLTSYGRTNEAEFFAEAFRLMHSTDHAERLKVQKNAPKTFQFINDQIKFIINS
Numbers without * were called inactive; ? = inconclusive; ! = a repeat was not active. Most compounds without a hit are left out; they make up all but 3.5% or so of the library. Unless noted, no stated cut-off is given here; in the data, active means inhibition above about 30%; inconclusive means no clear call, values can overlap the other calls; inactive means below that.

SMILES	BoNT A protease	Autofluor counter	BoNT-F LC inh	Anthrax LF prot
O=C(Nc1ccc2c(c1)OCCO2)c1c(F)cccc1F	?	20165*	2	-5
O=C(COc1ccc(S(=O)(=O)N2CCOCC2)cc1)Nc1ccccc1C(F)(F)F	4	22134*	5	-3
O=C(NCCCCCCNC(=O)OCCO)OCCO	0	4578	-6	-2
Cc1ccccc1Oc1ncnc2sccc12	4	18377*	4	-17
CCn1c(SCC(=O)c2ccc3c(c2)Cc2ccccc2-3)nnc1-c1ccc(N)cc1	-2	23475*	0	-10
CCOc1ccccc1NC(=O)CSc1nnc2c(CC)c(C)nc(N)n12	-2	11678	-15	-5
CCN(CC)S(=O)(=O)c1ccc(NC(=O)c2ccccc2N(C)S(C)(=O)=O)cc1	?	21922*	3	-7
CN(C)/N=C/c1c(O)ccc2ccccc12	0	2910	-5	-3
Cc1nc2[nH]c(=O)n(O)c(=O)c2s1	1	3691	3	-8
CCN(CC)C(=O)c1cccc(-c2csc(C(C)(O)c3ccc(F)c(F)c3)n2)c1 (stereo unspecified)	0	2788	-8	0
COc1ccc2c(c1)c(=O)oc1cc(OCC(=O)N3CCCC(C)C3)ccc12 (stereo unspecified)	0	2969	4	-2
CCOC(=O)C1CCCN(C(=O)c2ccco2)C1 (stereo unspecified)	1	23110*	-1	3
Cc1cc(NC(=O)c2ccco2)ccc1NC(=O)c1ccco1	0	5831	7	0
CCOc1ccc(OCC)c(NC(=O)C2CCN(c3ncccn3)CC2)c1	?	22945*	-7	-2
Cc1ccc(/C=N/NC(=O)CSc2nnc(-c3ccccc3)n2-c2ccc(Cl)cc2)o1	0	2211	0	-1
Cc1cc2cc(CN(Cc3ccc4c(c3)OCO4)C(=O)c3ccco3)c(=O)[nH]c2cc1C	0	3173	0	2
CCOC(=O)C[n+]1c(C)csc1C	0	8387	2	-3
O=C(NCCCn1ccnc1)c1c(F)cccc1F	1	5315	3	-2
Cc1ccc2c(c1)N(Cc1ccncc1)C(=O)C(C)O2 (stereo unspecified)	2	22957*	2	-3
CCc1ccc(OCC(=O)NNC(=O)CSc2nnc(-c3ccc(C)cc3)n2C)cc1	1	2501	0	0
CCOC(=O)Cc1cc(=O)c2c(=O)n(-c3ccccc3)[nH]c2[nH]1	2	22135*	2	-2
CCc1cc2c(SCC(=O)O)ncnc2s1	?	18901*	-14	-2
COCCN1C(=O)COc2ccccc2C1C(=O)NC1CCCC1 (stereo unspecified)	0	5615	-2	-7
Cc1nc2ccccc2c2oc(C(=O)N3CC(C)CC(C)C3)cc12 (stereo unspecified)	0	5918	-5	-1
CC(C)c1ccc(N2C(=O)C(Cl)=C(N3CCOCC3)C2=O)cc1	-6	3121	-10	-2
SMILES	BoNT A protease	Autofluor counter	BoNT-F LC inh	Anthrax LF prot
NC(=S)NN=C(Cc1ccccc1)Cc1ccccc1	-1	4762	-2	-2
O=C(N1CCOCC1)C(F)(F)C(F)(F)C(F)(F)C(F)(F)C(=O)N1CCOCC1	?	20612*	0	0
COc1ccc(OC)c(-n2c(-c3ccccc3)n[nH]c2=S)c1	?	22480*	0	-4
CNc1c([N+](=O)[O-])cnn1-c1ccc(C)cc1	-1	23938*	-1	-7
Cc1ccc([N+](=O)[O-])cc1-c1[nH]c(-c2ccc(O)c(O)c2)nc1-c1ccccc1	0	16205*	-6	-9
OC(c1cccc(Cl)c1)c1nc(-c2csc3ccccc23)cs1 (stereo unspecified)	0	3205	-9	-6
Cc1noc(C)c1S(=O)(=O)N(C)C[C@@H]1OCc2cnnn2CCCC(=O)N([C@@H](C)CO)C[C@H]1C	0	3720	2	0
COc1cccc(CN(C)C(=O)C2CCCN(C(=O)c3ccc(Cl)cc3)C2)c1 (stereo unspecified)	0	3500	3	-1
CCCOc1ccc(OCCNC2CCCC2)cc1	0	20118*	0	0
CC(=O)c1ccc(NC(=O)C2CC(c3ccc(F)cc3)=NO2)cc1 (stereo unspecified)	-1	23509*	-3	-2
O=C1CCC(=O)N1OCCCOc1ccccc1	-2	17200*	-1	-3
COC(=O)CCCn1cc(CN2CC(N3CCN(Cc4cccc(C)c4)CC3)CS2(=O)=O)nn1 (stereo unspecified)	0	5051	6	-3
ONC(=Nc1ccccc1)c1ccc(Cl)cc1	2	21077*	4	-1
COc1ccc(CN2CCC[C@]3(N[C@H](c4ccc(C(F)(F)F)cc4)[C@@H]4C(=O)N(Cc5ccccc5)C(=O)[C@@H]43)C2=O)cc1	-1	3536	-11	-6
O=C(CSCc1cccc(Br)c1)N1CCOCC1	-2	23815*	-5	-1
CC(C)Cn1nc(C(=O)Nc2nnc(C3CC3)s2)c2ccccc2c1=O	-2	6760	-3	-8
CC(=O)Nc1cc(-c2cccnc2)cn2c(-c3ccc(F)cc3)cnc12	0	3081	-11	3
COCCNc1nc(Nc2ccc(C)cc2C)c2sccc2n1	0	3973	-2	-3
Cc1ccc(S(=O)(=O)N2CCC(C(=O)OCC(=O)N3C(C)CCCC3C)CC2)cc1C (stereo unspecified)	1	3708	4	2
COc1ccc(S(=O)(=O)NCCOc2ccccc2)cc1C	0	3363	6	-9
O=C(CSc1ncn(-c2ccccc2)n1)Nc1nc2ccccc2s1	2	22783*	2	-2
Cn1c(CNC(=O)C2CCCCC2)cc2cc(Cl)ccc21	1	3777	?	5
CC(C)C(C)(C#N)NC(=O)CSc1nc(C2CCCCC2)n(-c2ccccc2)n1 (stereo unspecified)	3	2368	38*	-1
COc1cc2c(cc1OC)CN(S(=O)(=O)c1ccccc1F)CC2	1	4056	3	8
COc1ccc(CCN2C(=O)c3ccccc3C2c2nnnn2Cc2ccccc2)cc1OC (stereo unspecified)	1	5984	7	4
Nc1nc2ccccc2cc1C(=O)NCCCCc1ccccc1	0	6281	-2	4
O=C1N(Cc2ccc(F)cc2Cl)c2ccccc2C12OCCCO2	2	19128*	-1	0
CCCCn1cnc2cc(NCc3cccc(OC)c3O)ccc21	?	20423*	-8	-5
Cc1cc(SCC(=O)Nc2ccccc2)nc(C)n1	0	2729	-6	-1
